Data on one compound can be found in PubChem BioAssay AID493204 (National Center for Advancing Translational Sciences (NCATS), 2011).

The list shows a part of the results. Records with an inconclusive call do not appear. The source made the active and inactive calls. Calls come from the whole dose curve; as a rule, active = well fitted inhibition curve with a large enough effect; inconclusive = small, poorly fitted or top-dose-only effect; inactive = flat fitted curve, though single readings scatter.

Chain of Dual specificity protein kinase CLK4 (Homo sapiens) (Q9HAZ1 whole entry, looked up): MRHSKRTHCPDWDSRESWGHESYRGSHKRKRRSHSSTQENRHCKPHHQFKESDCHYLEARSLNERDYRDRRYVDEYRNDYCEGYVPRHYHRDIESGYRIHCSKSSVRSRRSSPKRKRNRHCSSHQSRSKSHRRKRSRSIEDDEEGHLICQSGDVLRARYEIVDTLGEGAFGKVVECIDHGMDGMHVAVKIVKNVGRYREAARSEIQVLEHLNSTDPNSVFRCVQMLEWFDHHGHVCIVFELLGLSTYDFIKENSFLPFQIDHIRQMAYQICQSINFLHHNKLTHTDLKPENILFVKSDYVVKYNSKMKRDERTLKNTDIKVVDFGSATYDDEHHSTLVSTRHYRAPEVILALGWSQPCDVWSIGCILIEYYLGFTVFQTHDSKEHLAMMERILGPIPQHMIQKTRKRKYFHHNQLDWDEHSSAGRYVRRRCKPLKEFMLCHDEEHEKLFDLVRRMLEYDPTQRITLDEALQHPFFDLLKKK

The target of the experiment is Dual specificity protein kinase CLK4 (Homo sapiens) (UniProt Q9HAZ1). The experiment can be described thus: Confirmation Assay for Inhibitors of CDC-like Kinase 4 (Kinase-Glo Assay): SAR round 2. The note with it: recombinant Clk4, Kinase-Glo ATP luminescence, 4.5 h. As to the method:
NIH Molecular Libraries Probe Production Centers Network [MLPCN] NIH Chemical Genomics Center [NCGC] MLPCN Grant: 1R03MH084827-01 Assay Submitter (PI): Tom Misteli NCGC Assay Overview: Clk4 (Invitrogen, cat# PV3839) was assayed using ATP and the RS repeat peptide (AnaSpec cat # 61722) as substrates. Following the Clk4 reaction, the remaining ATP levels were detected using Promega Kinase-Glo technology wherein the remaining ATP from the kinase reaction is detected using Ultra-Glo luciferase and D-luciferin which generates a bioluminescence signal from the ATP. The positive control for the assay was TG003 (Sigma-Aldrich, cat# 300801-52-9) which has been described as an inhibitor of Clk 4[1].
NCGC Assay Protocol Summary: Two uL/well of substrate-buffer solution (100 uM RS peptide, 1 uM ATP, 25 mM Tris pH7.5, 10 mM MgCl2, 0.5 mM EGTA, 2.5 mM DTT, 0.01% Triton X-100 final concentration) was dispensed into 1536-well, assay plates (Greiner, solid white medium-binding plates) with Aurora Discovery BioRAPTR Flying Reagent Dispenser (FRD; Beckton-Dickenson). Using a Kalypsys pin tool equipped with a 1536-pin tool, 23 nL of compound solution was transferred to the assay plate. […] Luminescence was detected with the ViewLux plate reader (Perkin Elmer, Waltham, MA) after 5 min incubation using a 5 second exposure time and 2x binning.
(In general: Kinase-Glo measures the ATP left after a reaction by luminescence.)
On to `c1nc(N2CCOCC2)c2cc(-c3ccc4c(c3)OCO4)ccc2n1`, for which the Potency was 0.104 µM (active).
